The text below walks through data of PubChem BioAssay (EPA / NIEHS).

Records with an inconclusive call do not appear. Active and inactive are the calls of the source. How the source made its calls, unless noted: active means hit-call score of the fitted dose curve at least 0.9, where 1 is the maximum; inconclusive means response in the unintended direction; inactive means score below 0.9.

A short description of experiment [1]: CEETOX_H295R_MTT_cell_viability: Viability Assessment in the CeeTox HT-H295R MTT Assay (AID 2283718; active means hit-call score of the fitted dose curve at least 0.9, where 1 is the maximum; inactive means score below 0.9;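 on AC50: curve fitted both ways so AC50 may mark viability loss or gain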). The procedure, abridged: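 Human H295R adrenal cells, prestimulated 48 h with 10 uM forskolin, were exposed 48 h to chemicals in 0.1% DMSO. Viability was measured in the same wells by MTT (0.5 mg/ml, 4 h, 37 C), absorbance 570/650 nm, as percent of controls.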

The subject of experiment [2] is Thyroperoxidase (TPO), gene 54314. The experiment can be described thus: CCTE_Simmons_AUR_rTPO: CCTE's Amplex UltraRed Assay for Thyroperoxidase (TPO) Inhibition, Simmons Lab (AID 2283662).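 On AC50: potency for loss of signal meaning inhibition of peroxidase activity.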 The procedure, abridged: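 Rat thyroid microsomes (5 ug protein) were incubated with test compound (8 concentrations, 5 nM–87.5 uM final, 0.5% DMSO), 25 uM Amplex UltraRed and 300 uM H2O2 in 200 mM phosphate buffer for 30 min at 37C in the dark; fluorescence read at 544/590 nm.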

The nature of experiment [3]: CCTE_Simmons_CellTiterGLO_HEK293T: Viability Assessment in CCTE's Assays for Thyroperoxidase (TPO) Inhibition, Simmons Lab (AID 2283665).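 On AC50: cells exposed to compound for 24 h before readout; actives reduce ATP signal below DMSO vehicle meaning cytotoxicity.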 The procedure, abridged:
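Cytotoxicity counter-screen: human HEK293T cells in low-serum (1% FBS) medium receive test chemical, 5 nM to 87.5 uM final, for 24 h; ATP is quantified by luciferase luminescence.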
(In ATP-based viability assays light output follows the ATP content of the culture.)

Experiment [4] is described as follows: STM_H9_OrnCyssISnorm_ratio: Stemina devTOX quickPredict H9 human embryonic stem cell (hESC)-based Assay for Ornithine (ORN):Cystine (CYSS) Ratio (AID 2283714). Summed up: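 Undifferentiated H9 hESCs exposed 72 h, media and compound replaced every 24 h; final 24-h conditioned media deproteinized and analysed by UPLC-HRMS against C13 spike-ins. Value is the internal-standard-normalized ORN/CYSS ratio versus 0.1% DMSO.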

Take `Cc1cccc2c1ccc1ccccc12`: the compound was called inactive in experiment [1].

In the case of `Cc1cc(C(=C2C=CC(=Nc3ccc(S(=O)(=O)O)cc3)C=C2)c2ccc(Nc3ccc(S(=O)(=O)O)cc3)cc2)cc(S(=O)(=O)O)c1N`, the AC50 (commonly the midpoint of the concentration-response curve, whichever way the signal moves) in experiment [2] is 29.4 µM (active). In addition, the compound was called inactive in experiment [3].

`CCCCCC(C)OC(=O)COc1ccc(Cl)c2cccnc12` (centres undefined): the outcome in experiment [1] was inactive.

For `Oc1c(Cl)cc(Cl)cc1Sc1cc(Cl)cc(Cl)c1O`, the result in experiment [4] was inactive.

`CC(C)(c1ccc(Oc2ccc(N)cc2)cc1)c1ccc(Oc2ccc(N)cc2)cc1`: the result in experiment [1] was inactive.

On to `CCCCCc1ccc(O)cc1`, for which the compound was called inactive in experiment [1].

With `Clc1ccc(Nc2nnc(Cc3ccncc3)c3ccccc23)cc1`, in experiment [1], the call was inactive.

Turning to `C/C=C/C(=O)C1=C(C)CCCC1(C)C`, the compound was classed as inactive in experiment [1].

Turning to `CC(C)CCOCCC(C)C`, the outcome in experiment [1] was inactive.

As for `CC1=CC(=O)c2ccccc2C1=O`, in experiment [4], the AC50 was 11.8 µM (active).

As to `COc1cc([N+](=O)[O-])ccc1N`, the call in experiment [2] and in experiment [1] was inactive. Also, in experiment [3], the AC50 is 19.1 µM (active).

`COc1cccc(O)c1`: the call in experiment [1] was inactive.

With `CCCCCCCCCCCC`, the concentration at half-maximal activity (AC50) was 43.8 µM (active) in experiment [2] and 31.8 µM (active) in experiment [3].

For `O=C1OC2(c3ccccc31)c1cc(I)c(O)c(I)c1Oc1c2cc(I)c(O)c1I`, the AC50 in experiment [2] was 16 µM (active); in experiment [3] it was 5.7 µM (active).

Take `C[C@]12CC[C@@H]3c4ccc(O)cc4CC[C@H]3[C@@H]1C[C@@H](O)[C@@H]2O`: the AC50 in experiment [2] is 11.9 µM (active); in experiment [1], 91.7 µM (active). For the same compound, the result in experiment [3] was inactive.

On to `c1cc[nH]c1`, for which the call in experiment [1] was inactive.

`O=C(NCc1ncc(C(F)(F)F)cc1Cl)c1c(Cl)cccc1Cl`: in experiment [1], the result was inactive.
